Compound activity from PubChem.
Y pestis TopoI – Yersinia pestis topoisomerase I inhibitors, primary screen, biochemical, cleavage product accumulation, plate reader, single point. DNA topoisomerase I (Yersinia pestis CO92). activity, % at 10 µM. Y. pestis Topo-I cleavage product accumulation. AID 504884, 2011. actives 0.064% (n = 360,000); in the data active = activity above about 50%, passing the limit was not always enough
TcdB inh – TcdB glycohydrolase inhibitors, primary screen, biochemical, single point, plate reader | TcdB glycohydrolase enzymatic assay | actives 0.24% (n = 350,000) | inhibition, % at 9.99 µM | AID 652162, 2013; in the data active = inhibition above about 10%
BioA inh-1 – M. tuberculosis BioA enzyme inhibitors, primary screen, biochemical, plate reader, single point, HTS; 7,8-diaminopelargonic acid synthase BioA (Mycobacterium tuberculosis); purified M. tuberculosis BioA enzyme; inhibition, % at 9.99 µM; actives 0.096% (n = 360,000); AID 602481, 2012; in the data active = inhibition above about 40%
BioA inh-2 – Mtb BioA enzyme inhibitors, dose response, biochemical, plate reader, cherry-pick samples, set 03. shares compounds with BioA inh-1. AID 651679, 2012. 310 tested, under 10 active. max activity, %. purified BioA enzyme;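 also: top concentration of the dilution series was 10 µM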
HepG2 cytotox – cytotoxicity in HepG2 cells, dose response, cytotoxicity control, cell-based, plate reader, cherry-pick, two tests; shares compounds with BioA inh-1; max activity, %; 310 tested, under 10 active
NIH3T3 tox 5 – cytotoxicity in NIH3T3 fibroblasts, dose response, cytotoxicity control, cell-based, plate reader, cherry-pick, two tests. 310 tested, under 10 active. activity change, negative = cytotoxicity, % at 26 µM. AID 651900, 2012. shares compounds with BioA inh-1
Active calls of the source: *; i = inactive; / = not tested or not shown. Only some compounds are listed: those with a hit (about 0.32% of all), similar ones and a draw of the others. Unless noted, no rule for the calls is given here.

SMILES | Y pestis TopoI | TcdB inh | BioA inh-1 | BioA inh-2 | HepG2 cytotox | NIH3T3 tox 5
CCC(=O)N(C)C[C@H]1Oc2ncc(-c3ccc(C(=O)N(C)C)cc3)cc2C(=O)N([C@H](C)CO)C[C@@H]1C | / | 0 | 0 | / | / | /
COCC(=O)N1C[C@@H](C)[C@H](OC)CN(C)C(=O)c2ccc(NC(=O)c3cnccn3)cc2OC[C@@H]1C | / | 0 | / | / | / | /
O=C(Nc1ncc2c(n1)CC(c1cccc(Cl)c1)CC2=O)c1ccco1 (stereo not drawn) | 3 | 1 | 61* | -5 | 16 | 0
CCC(=O)Nc1ccc2c(c1)C(=O)N(C)C[C@H](OC)[C@@H](C)CN(C(=O)NC(C)C)[C@H](C)CO2 | / | 0 | 9 | / | / | /
O=C(C[C@@H]1C=C[C@H](NC(=O)C2CC2)[C@@H](CO)O1)Nc1nccs1 | / | 1 | -1 | / | / | /
FC(F)(F)c1nc(NCc2ccccc2)c2nnn(Cc3ccccc3)c2n1 | -2 | 1 | 1 | / | / | /
C[C@@H]1CCCCO[C@H](CN(C)C(=O)Nc2ccc3c(c2)OCO3)[C@@H](C)CN([C@H](C)CO)C(=O)c2cc(NS(C)(=O)=O)ccc2O1 | / | 0 | 5 | / | / | /
COc1cccc(C(=O)Nc2ccc3c(c2)C(=O)N(C)[C@H]2CC[C@@H](CC(=O)NCC4CC4)O[C@@H]2CO3)c1 | / | 0 | 1 | / | / | /
O=C(Nc1ccc(N2CCOCC2)c(Cl)c1)c1cccnc1 | -4 | / | 47* | -3 | -16 | -6
CCC(C)NC(=O)c1ccc2c(c1)N(Cc1ccccc1)C(=O)CS2 (stereo not drawn) | 11 | 1 | / | / | / | /
C[C@H]1CCCCO[C@H](CN(C)C(=O)Cc2ccccc2)[C@@H](C)CN([C@@H](C)CO)C(=O)c2cc(NC(=O)C3CCCCC3)ccc2O1 | / | / | 0 | / | / | /
CN1c2ccc(-c3cccc(F)c3)cc2[C@H]2[C@H](CCN2C(=O)c2ccncc2)[C@@H]1CO | / | / | 69* | -9 | i | -4
C[C@@H]1CN([C@@H](C)CO)C(=O)c2c(c3ccccc3n2C)-c2ccccc2CO[C@H]1CN(C)C(=O)[C@H]1CCCN1C | / | 0 | -1 | / | / | /
O=C(c1cnccn1)N1CC(=O)N2[C@@H](CO)[C@H](c3ccc(-c4ccccc4)cc3)[C@@H]2C1 | / | 1 | / | / | / | /
O=C1CC(c2cccc(Cl)c2)Cc2nc(N3CCOCC3)ncc21 (stereo not drawn) | 12 | / | 2 | / | / | /
Cc1noc(C)c1S(=O)(=O)Nc1ccc2c(c1)CC(=O)N([C@H](C)CO)C[C@H](C)[C@@H](CN(C)C)O2 | / | -1 | -2 | / | / | /
CO[C@@H]1CN(C)C(=O)c2cc(NC(=O)C3CCCC3)ccc2OC[C@H](C)NC[C@@H]1C | / | 0 | -2 | / | / | /
CCC(=O)Nc1ccc2c(c1)C(=O)N(C)C[C@H](OC)[C@@H](C)CN(C(=O)NC(C)C)[C@@H](C)CO2 | / | 0 | -1 | / | / | /
O=C1OCCC1=Cc1ccccc1 | 8 | 1 | / | / | / | /
O=C(CC1CCCCC1)Nc1ccccc1-c1ccccc1 | 20 | 1 | / | / | / | /
COc1ccc(C(=O)Nc2cc(Cl)ccc2OC(=O)c2ccc(OC)cc2)cc1 | 1 | / | -2 | / | / | /
COc1cc(-c2n[nH]c(=S)n2-c2cccc(C(F)(F)F)c2)cc(OC)c1OC | -2 | / | 43* | -6 | -9 | -6
COC(=O)C1=C(C)Nc2sc(C(N)=O)c(N)c2C1c1ccncc1 (stereo not drawn) | -2 | -2 | 76* | -8 | -16 | 4
Cc1cccc(CN2C(=O)c3ccccc3Sc3ccc(C(=O)O)cc32)c1 | 3 | 2 | 0 | / | / | /
Cn1c(N)c(C(=O)COC(=O)CCCN2C(=O)c3ccccc3C2=O)c(=O)n(C)c1=O | 5 | / | -1 | / | / | /
Cn1cnc(S(=O)(=O)N2CCCCN3[C@@H](CO)[C@H](c4ccc(C#CC5CC5)cc4)[C@@H]3C2)c1 | / | -1 | -6 | / | / | /
COc1ccc(Cc2c(-c3ccc(OC)c(OC)c3)nc3c(C)cc(Br)cn23)c(C)c1 | / | 0 | 69* | -8 | -7 | -2
COc1cc(-c2n[nH]c(=S)n2C(C)c2ccccc2)cc(OC)c1OC (stereo not drawn) | -1 | 2 | 64* | -5 | 20 | 1
